Measurements taken from PubChem BioAssay (EPA / NIEHS).
Records with an inconclusive call do not appear. Calls of active or inactive are those of the source. Rule for the calls: active = hit-call score of the fitted dose curve at least 0.9, where 1 is the maximum; inconclusive = response in the unintended direction; inactive = score below 0.9.

Target: Hepatocyte nuclear factor 4-alpha (Homo sapiens) (UniProt P41235)
Test: ATG_HNF4a_TRANS: Attagene TRANS-FACTORIAL HepG2 Assay for human Hepatocyte Nuclear Factor 4 alpha (HNF4a) (AID 2282982)
Conditions: HepG2 HNF4a transactivation reporter, mRNA readout
In short: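 Activity of an exogenous HNF4a–Gal4 fusion scored as induced GAL4-UAS reporter transcripts after 24 h chemical exposure of transfected human HepG2 cells. Read-out via RT-PCR with 6-FAM labelling and capillary electrophoresis; rise over DMSO baseline.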

Hepatocyte nuclear factor 4-alpha (Homo sapiens), sequence (P41235 whole entry, looked up): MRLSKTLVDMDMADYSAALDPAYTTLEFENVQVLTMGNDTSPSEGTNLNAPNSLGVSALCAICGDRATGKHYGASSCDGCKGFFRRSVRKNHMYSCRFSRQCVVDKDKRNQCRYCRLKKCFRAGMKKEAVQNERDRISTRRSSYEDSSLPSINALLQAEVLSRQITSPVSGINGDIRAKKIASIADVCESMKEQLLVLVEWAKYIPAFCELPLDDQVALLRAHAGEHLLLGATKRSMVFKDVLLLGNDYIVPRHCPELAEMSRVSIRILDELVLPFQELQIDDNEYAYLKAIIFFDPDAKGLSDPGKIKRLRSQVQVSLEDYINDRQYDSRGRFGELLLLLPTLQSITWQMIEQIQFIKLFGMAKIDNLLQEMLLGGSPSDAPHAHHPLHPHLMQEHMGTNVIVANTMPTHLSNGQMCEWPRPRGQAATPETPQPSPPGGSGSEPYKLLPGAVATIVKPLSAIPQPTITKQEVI

| SMILES | outcome |
| --- | --- |
| COC(=O)c1c(C(F)F)nc(C(F)(F)F)c(C2=NCCS2)c1CC(C)C | inactive |
| COC(=O)N(C(=O)N1CO[C@@]2(C(=O)OC)Cc3cc(Cl)ccc3C2=N1)c1ccc(OC(F)(F)F)cc1 | inactive |
| CCCCC(C#N)(Cn1cncn1)c1ccc(Cl)cc1 (configuration not stated) | inactive |
| N#CN=C1SCCN1Cc1ccc(Cl)nc1 | inactive |
| CCC(C)n1c(=O)[nH]c(C)c(Br)c1=O (configuration not stated) | inactive |
| O=C(Nc1ccccc1-c1ccc(Cl)cc1)c1cccnc1Cl | inactive |
| CC1(C)C(C=C(Cl)Cl)C1C(=O)OC(C#N)c1cccc(Oc2ccccc2)c1 (configuration not stated) | inactive |
| CSC(=O)c1c(C(F)F)nc(C(F)(F)F)c(C(=O)SC)c1CC(C)C | inactive |
| CN=C=S | inactive |
| CC1(C)C(C(=O)OC(C#N)c2cccc(Oc3ccccc3)c2)C1(C)C (configuration not stated) | inactive |
| CCOc1cc(C(C)(C)C)ccc1C1COC(c2c(F)cccc2F)=N1 (configuration not stated) | inactive |
| COP(=S)(OC)Oc1ccc([N+](=O)[O-])c(C)c1 | inactive |
| Cc1cc(C)nc(Nc2ccccc2)n1 | inactive |
| CC(C)Oc1cccc(NC(=O)c2ccccc2C(F)(F)F)c1 | inactive |
| O=C1C2CC=CCC2C(=O)N1SC(Cl)(Cl)Cl (configuration not stated) | inactive |
| Cc1c(COC(=O)[C@@H]2[C@H](/C=C(\Cl)C(F)(F)F)C2(C)C)cccc1-c1ccccc1 | inactive |
| N#Cc1c[nH]cc1-c1cccc2c1OC(F)(F)O2 | inactive |
| CCCCOCN(C(=O)CCl)c1c(CC)cccc1CC | inactive |
| CCNC(=O)NC(=O)C(C#N)=NOC | inactive |

Test system: not listed separately
Test: ATG_M_06_TRANS: Attagene TRANS-FACTORIAL HepG2 Assay for M06 Transcription Factor (Internal Marker) (AID 2282983);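 note: reporter transcript level by RT-PCR then capillary electrophoresis fluorescence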
Conditions: HepG2 Attagene TRANS M06 internal marker reporter
In short: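 Human liver HepG2 cells bearing transiently transfected chimeric NR-GAL4 reporter units were treated with chemicals for 24 h. Total RNA was reverse-transcribed, reporter sequences amplified and labelled, then quantified by capillary electrophoresis. Activity was fitted upward relative to DMSO.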

| SMILES | outcome |
| --- | --- |
| COC(=O)c1c(C(F)F)nc(C(F)(F)F)c(C2=NCCS2)c1CC(C)C | inactive |
| COC(=O)NS(=O)(=O)c1ccc(N)cc1 | inactive |
| COP(=S)(OC)SCn1nnc2ccccc2c1=O | inactive |
| CC(C)NC(=O)N1CC(=O)N(c2cc(Cl)cc(Cl)c2)C1=O | inactive |
| CC(C)N1C(=O)c2ccccc2NS1(=O)=O | inactive |
| COP(=O)(OC)O/C(C)=C/C(=O)N(C)C | inactive |
| CCCCC(C#N)(Cn1cncn1)c1ccc(Cl)cc1 (configuration not stated) | inactive |
| O=C(Nc1ccccc1-c1ccc(Cl)cc1)c1cccnc1Cl | inactive |
| CC1(C)C(C=C(Cl)Cl)C1C(=O)OC(C#N)c1cccc(Oc2ccccc2)c1 (configuration not stated) | inactive |
| CSC(=O)c1c(C(F)F)nc(C(F)(F)F)c(C(=O)SC)c1CC(C)C | inactive |
| CN=C=S | inactive |
| COc1ccc(-c2ccccc2)cc1NNC(=O)OC(C)C | inactive |
| CC1(C)C(C(=O)OC(C#N)c2cccc(Oc3ccccc3)c2)C1(C)C (configuration not stated) | inactive |
| C=C(C)CN(CC)c1c([N+](=O)[O-])cc(C(F)(F)F)cc1[N+](=O)[O-] | inactive |
| COP(=S)(OC)Oc1ccc([N+](=O)[O-])c(C)c1 | inactive |
| CC1(C)CCC(=Cc2ccc(Cl)cc2)C1(O)Cn1cncn1 (configuration not stated) | inactive |
| Cc1cc(C)nc(Nc2ccccc2)n1 | inactive |
| Cc1c(COC(=O)[C@@H]2[C@H](/C=C(\Cl)C(F)(F)F)C2(C)C)cccc1-c1ccccc1 | inactive |
| N#Cc1c[nH]cc1-c1cccc2c1OC(F)(F)O2 | inactive |
| CCOC(=O)C(C)OC(=O)c1cc(Oc2ccc(C(F)(F)F)cc2Cl)ccc1[N+](=O)[O-] (configuration not stated) | inactive |
| Nc1c(Cl)c(F)nc(OCC(=O)O)c1Cl | inactive |

Test system: not listed separately
Test: ATG_M_32_TRANS: Attagene TRANS-FACTORIAL HepG2 Assay for M32 Transcription Factor (Internal Marker) (AID 2282984);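 note: transcript level of a background control reporter unit measured by RT-PCR and capillary electrophoresis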
Conditions: HepG2 Attagene TRANS M32 internal marker reporter
In short: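 Internal background reporter in transfected HepG2: after 24 h chemical exposure, RNA reverse-transcribed, reporter cDNA amplified, fluorescently labelled and HpaI-cut, then sized by capillary electrophoresis. Gain of signal fitted against DMSO control.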

| SMILES | outcome |
| --- | --- |
| CCCCC(C#N)(Cn1cncn1)c1ccc(Cl)cc1 (configuration not stated) | inactive |
| CSC(=O)c1c(C(F)F)nc(C(F)(F)F)c(C(=O)SC)c1CC(C)C | inactive |
| CCOc1cc(C(C)(C)C)ccc1C1COC(c2c(F)cccc2F)=N1 (configuration not stated) | inactive |
| CC(C)Oc1cccc(NC(=O)c2ccccc2C(F)(F)F)c1 | inactive |
| COCC(=O)N(c1c(C)cccc1C)C(C)C(=O)OC (configuration not stated) | inactive |

Target: Nuclear receptor subfamily 4 group A member 2 (Homo sapiens) (UniProt P43354)
Test: ATG_NURR1_TRANS: Attagene TRANS-FACTORIAL HepG2 Assay for human Nuclear Receptor Related Protein 1 (NURR1) (AID 2282985)
Conditions: HepG2 Attagene TRANS reporter, mRNA readout
In short: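 Reporter transcript induction, measured by RT-PCR with fluorescent labelling, HpaI digestion and capillary electrophoresis, after 24 hr dosing of human HepG2 cells transiently expressing an exogenous NR-Gal4 fusion with GAL4-UAS-driven reporters; DMSO as baseline.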

Nuclear receptor subfamily 4 group A member 2 (Homo sapiens), sequence (P43354 whole entry, looked up): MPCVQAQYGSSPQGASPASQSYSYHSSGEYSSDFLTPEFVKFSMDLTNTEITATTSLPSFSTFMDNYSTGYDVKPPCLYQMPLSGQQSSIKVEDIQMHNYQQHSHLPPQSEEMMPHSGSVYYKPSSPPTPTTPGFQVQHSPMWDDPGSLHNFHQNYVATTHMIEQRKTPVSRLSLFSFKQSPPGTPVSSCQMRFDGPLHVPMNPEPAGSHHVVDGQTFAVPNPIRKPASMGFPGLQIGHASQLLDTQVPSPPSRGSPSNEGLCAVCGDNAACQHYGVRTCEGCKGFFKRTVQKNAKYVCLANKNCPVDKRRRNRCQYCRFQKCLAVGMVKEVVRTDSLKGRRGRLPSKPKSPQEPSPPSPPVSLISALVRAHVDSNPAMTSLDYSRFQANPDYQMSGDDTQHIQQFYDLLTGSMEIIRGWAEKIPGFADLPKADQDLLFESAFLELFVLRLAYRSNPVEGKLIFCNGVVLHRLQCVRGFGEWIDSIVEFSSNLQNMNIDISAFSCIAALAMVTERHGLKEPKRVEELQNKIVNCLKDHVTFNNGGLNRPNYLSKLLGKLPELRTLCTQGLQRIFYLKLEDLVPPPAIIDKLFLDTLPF

| SMILES | outcome | AC50 |
| --- | --- | --- |
| COC(=O)c1c(C(F)F)nc(C(F)(F)F)c(C2=NCCS2)c1CC(C)C | inactive | – |
| COC(=O)N(C(=O)N1CO[C@@]2(C(=O)OC)Cc3cc(Cl)ccc3C2=N1)c1ccc(OC(F)(F)F)cc1 | inactive | – |
| CC(C)NC(=O)N1CC(=O)N(c2cc(Cl)cc(Cl)c2)C1=O | inactive | – |
| COP(=O)(OC)O/C(C)=C/C(=O)N(C)C | inactive | – |
| CCCCC(C#N)(Cn1cncn1)c1ccc(Cl)cc1 (configuration not stated) | inactive | – |
| N#CN=C1SCCN1Cc1ccc(Cl)nc1 | inactive | – |
| CCC(C)n1c(=O)[nH]c(C)c(Br)c1=O (configuration not stated) | inactive | – |
| COc1cc(OC)nc(NC(=O)NS(=O)(=O)c2ncccc2OCC(F)(F)F)n1 | inactive | – |
| O=C(Nc1ccccc1-c1ccc(Cl)cc1)c1cccnc1Cl | inactive | – |
| CC1(C)C(C=C(Cl)Cl)C1C(=O)OC(C#N)c1cccc(Oc2ccccc2)c1 (configuration not stated) | inactive | – |
| CSC(=O)c1c(C(F)F)nc(C(F)(F)F)c(C(=O)SC)c1CC(C)C | – | 13.5 µM (active) |
| COc1ccc(-c2ccccc2)cc1NNC(=O)OC(C)C | inactive | – |
| CC1(C)C(C(=O)OC(C#N)c2cccc(Oc3ccccc3)c2)C1(C)C (configuration not stated) | inactive | – |
| C=C(C)CN(CC)c1c([N+](=O)[O-])cc(C(F)(F)F)cc1[N+](=O)[O-] | inactive | – |
| COP(=S)(OC)Oc1ccc([N+](=O)[O-])c(C)c1 | inactive | – |
| CC1(C)CCC(=Cc2ccc(Cl)cc2)C1(O)Cn1cncn1 (configuration not stated) | inactive | – |
| CC(C)Oc1cccc(NC(=O)c2ccccc2C(F)(F)F)c1 | inactive | – |
| Cc1c(COC(=O)[C@@H]2[C@H](/C=C(\Cl)C(F)(F)F)C2(C)C)cccc1-c1ccccc1 | inactive | – |
| N#Cc1c[nH]cc1-c1cccc2c1OC(F)(F)O2 | – | 7.82 µM (active) |
| CCCCOCN(C(=O)CCl)c1c(CC)cccc1CC | inactive | – |
| CCNC(=O)NC(=O)C(C#N)=NOC | inactive | – |
| Nc1c(Cl)c(F)nc(OCC(=O)O)c1Cl | inactive | – |
